Screens deposited in PubChem BioAssay by National Center for Advancing Translational Sciences (NCATS).
D2 ag-1 = activates the human D2 dopamine receptor. P14416. DiscoveRx PathHunter D2 beta-arrestin, luminescence, 90 min; 100% = 57 uM dopamine signal. activation, % (concentration not given with the values). hit rate 0.084% among 360,000. AID 624465; in the data active means activation above about 40%
Target sequence (P14416 whole entry, looked up): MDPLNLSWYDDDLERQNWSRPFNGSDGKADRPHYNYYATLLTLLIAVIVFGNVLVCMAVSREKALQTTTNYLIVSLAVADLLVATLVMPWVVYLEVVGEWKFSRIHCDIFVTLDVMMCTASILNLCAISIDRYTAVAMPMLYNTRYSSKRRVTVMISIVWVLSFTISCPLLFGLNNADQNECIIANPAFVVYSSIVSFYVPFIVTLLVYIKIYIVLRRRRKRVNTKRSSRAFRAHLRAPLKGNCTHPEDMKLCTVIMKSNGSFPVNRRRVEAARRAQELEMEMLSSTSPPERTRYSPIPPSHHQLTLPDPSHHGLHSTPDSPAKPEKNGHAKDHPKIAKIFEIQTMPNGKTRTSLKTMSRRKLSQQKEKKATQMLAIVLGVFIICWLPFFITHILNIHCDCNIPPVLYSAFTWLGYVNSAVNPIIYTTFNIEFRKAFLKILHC
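DiscoveRx PathHunter D2 beta-arrestin cells (2,100/well) attached overnight, then compound-stimulated 90 min at 37 C in HBSS/10 mM HEPES/0.1% Tween-20 buffer; beta-galactosidase complementation read by luminescence after 1 h at ambient temperature. Dopamine 57 uM final (EC100) as control.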
D2 PAM-1 = human D2 receptor positive allosteric modulation. P14416. DiscoveRx D2 beta-arrestin cells, luminescence, 90 min; 100% = 57 uM dopamine signal. potentiation, % (test concentration not listed). hit rate 0.23% among 360,000; in the data active means potentiation above about 50%
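PathHunter beta-arrestin assay in DiscoveRx D2 cells. Compounds were added with an EC20 of dopamine (50 nM final) for 90 min at 37 deg C. Luminescence was read 1 h after detection reagent, with 57 uM dopamine as the EC100 control.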
D2 antagonist = antagonists of human D2 dopamine receptor; HEK293 TREx D2 cells, calcium flux, dopamine EC80; hit rate 2% among 340,000; P14416; AID 485344; inhibition, % at 10 µM; in the data active means inhibition above about 30%; inactive means below that, where a call was filed
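Antagonism is scored as inhibition of an EC80 dopamine-evoked calcium signal in a force-coupled, tetracycline-inducible HEK293 T-REx D2 line, with compound present 180 s before agonist.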
D2 ag-2 = activates the human D2 dopamine receptor | AID 485358 | HEK293 T-REx D2 cells, calcium flux agonist mode | P14416 | activation, % at 2 µM | hit rate 0.53% among 340,000;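 active means activation over 3 SD above normal in the single-dose calcium agonist read, cut at about 30% in these data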
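Tetracycline-induced HEK293 Trex cells with D2 receptor force-coupled to calcium signaling, plated overnight at 30 C and loaded with no-wash calcium dye. Calcium flux read kinetically for 180 s after compound addition; responses flag agonists.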
D2 PAM-2 = positive allosteric modulators of human D2 dopamine receptor; P14416; HEK293 T-REx D2, calcium flux, EC20 dopamine potentiation; potentiation, % at 10 µM; hit rate 0.34% among 340,000; AID 485347;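 active means potentiation over 3 SD above the plate norm, cut at about 30% in these data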
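Tetracycline-induced HEK293 T-REx cells force-coupled to calcium signalling expressed D2; compounds were pin-added after a 10 s baseline, read kinetically 180 s, then an EC20 dopamine challenge followed with a further 180 s calcium read.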
A number is an active result; – = inactive; ? = inconclusive; · = no result shown. Most compounds without a hit are left out; they make up all but 2.4% or so of the library.

SMILES	D2 ag-1	D2 PAM-1	D2 antagonist	D2 ag-2	D2 PAM-2
Cc1ccc(-c2nc(CSCC(=O)N3CCN(c4ccccn4)CC3)c(C)o2)cc1	–	–	–	37	–
Cc1cccc(C)c1NC(=O)CCS(=O)(=O)c1ccc2c(c1)CC(C)N2C(=O)C1CC1 (stereo not given)	·	·	·	–	–
Cc1ccccc1CNC(=O)c1ccccc1NC(=O)c1nsc2ccccc12	·	·	·	·	–
CN1C(=O)/C(=C/c2ccc(OC(=O)c3ccco3)cc2)SC1=S	–	–	–	–	–
CC(NC(=O)c1cccs1)C(c1cccs1)N1CCN(c2ccccc2)CC1 (stereo not given)	–	–	–	–	55
CCc1cc(C(=O)OC)c(NC(=O)CC2SC(N)=NC2=O)s1 (stereo not given)	–	–	31	–	–
Cc1cccnc1NC(=O)CSc1nnc(Cc2ccccc2)o1	–	–	44	–	–
COc1ccc(/C=C(\C#N)C(=O)OC2CCOC2=O)cc1 (stereo not given)	–	–	33	–	–
CCCN1C2CCCC1CC(NC(=S)Nc1cccc(C)c1C)C2 (stereo not given)	–	–	–	–	–
CC(NC(=O)CSc1nnc(-c2cccc(S(=O)(=O)N3CCCCC3)c2)o1)C12CC3CC(CC(C3)C1)C2 (stereo not given)	–	58	·	·	–
COCCn1c(SCC(=O)c2ccccc2)nc2cc(C(=O)NC3CCCC3)ccc2c1=O	·	·	·	–	–
CCOc1cc(CNCCSc2nnnn2C)cc(Cl)c1OCc1ccc(Cl)cc1	·	·	·	–	·
Cn1c(=O)c2sccc2n2c(CCCC(=O)NCc3ccc4c(c3)OCO4)nnc12	–	–	–	–	35
CCOC(=O)c1oc2cccc(OC(C)=O)c2c1C	–	–	37	–	–
Cn1c(N)c(C(=O)CSc2nnc(-c3ccccc3F)n2C2CC2)c(=O)n(C)c1=O	–	–	–	–	–
O=C(COC(=O)c1ccc(O)cc1O)Nc1ncc(Cl)cc1Cl	–	–	31	–	–
COc1ccc(C(=O)C2CCCN(C/C=C/c3ccccc3OC)C2)c(OC)c1 (stereo not given)	–	–	86	–	–
CC(=O)C(Cc1ccccc1)NC(=O)CN1CCc2ccccc2C1 (stereo not given)	–	–	–	–	–
CC(=O)N1CCOc2ccc(S(=O)(=O)N3CCC(C(=O)Nc4cc(C)cc(C)c4)CC3)cc21	–	–	52	–	–
CC1CCC(NC(=O)CCCn2sc3ccccc3c2=O)CC1 (stereo not given)	–	–	39.0	–	–
Cc1ccc(C(=O)N/C(=C\c2sccc2C)C(=O)NCCCN2CCOCC2)cc1	–	–	31	–	–
CCc1ccc(N=C2NC(=O)/C(=C/c3cc(OC)c(O)c(OC)c3)S2)cc1	?	–	–	–	–
Cc1cccc(C(=O)Nc2c(C(=O)NCc3ccc(Cl)cc3)sc3nc(C)cc(C)c23)c1	·	·	·	–	–
C[N+](C)(C)CC/C=C1/c2ccccc2CSc2ccccc21	–	–	–	–	–
O=C(OCC(=O)N1CCCc2ccccc21)c1ccc(C(F)(F)F)cc1	–	–	–	–	–
SMILES	D2 ag-1	D2 PAM-1	D2 antagonist	D2 ag-2	D2 PAM-2
O=C(Nc1ccc(F)c(Cl)c1)c1ccc2c(c1)OCO2	–	–	–	–	–
CCN(CC(=O)Nc1cc(Cl)ccc1C)C(=O)Cc1sc(C)nc1-c1ccc(F)cc1	–	–	75	–	–
CC(=O)NC1CC2CCCC(C1)N2C(=O)Nc1ccc(Cl)cc1 (stereo not given)	–	–	·	·	·
CCCCNC(=S)NNC(=O)c1ccco1	–	–	–	–	45.9
Cc1ccc(Cn2ncc3c(N4CCN(C)CC4)ncnc32)cc1	–	–	54.6	–	–
O=C1C2C3C=CC(C4CC34)C2C(=O)N1/N=C/c1cccs1 (stereo not given)	–	61	–	–	–
C/C(=N\O)c1c(O)cc(-c2ccccc2)n(-c2ccccc2)c1=O	–	–	–	31	–
CCSc1nc2ccccc2n1CCC(=O)O	–	–	45	–	–
O=C(CCC(=O)Nc1ccc(F)cc1)N/N=C/c1ccccc1O	–	–	33.5	–	–
COc1cccc(OC)c1C(=O)N1CCN(Cc2ccc3c(c2)OCO3)CC1	–	–	–	–	–
CCOc1ccc(OCCSc2nc3ccccc3[nH]2)cc1	–	–	–	–	32
O=C(C1CC1)N1CCN(c2nc3ccc(F)cc3s2)CC1	·	·	·	·	–
COc1ccc(N2CCN(C(c3cccs3)C(C)NC(=O)C(=O)N3CCOCC3)CC2)cc1 (stereo not given)	–	–	–	–	–
CN(CCC(=O)Nc1ccc(Cl)cc1)Cc1ccccc1	–	–	45	–	–
CSc1ccc(CCNC(=O)C2CCCN(S(=O)(=O)N(C)c3ccc(F)cc3)C2)cc1 (stereo not given)	·	·	·	–	–
COc1ccc(Nc2cc(C(=O)NCCCN3CCOCC3)c3ccccc3n2)cc1OC	–	–	30	–	–
Cc1ccc2nc(NC(=O)CSc3nccn3Cc3ccc(F)cc3)sc2c1	·	·	·	–	–
CCc1cc2cc3c(cc2nc1SCC(=O)Nc1cc(C)on1)OCO3	–	–	32	–	–
O=C(c1cccnc1)N1CCN(Cc2cccc(F)c2)CC1	–	–	–	–	–
CSc1ccc(CN2CCC(C)(Oc3cccc(F)c3)C2)cc1 (stereo not given)	–	–	·	·	·
COc1ccc(Cc2nc3ccc(C(=O)N4CCC[C@H]4CO)cc3o2)cc1	–	–	–	–	–
CC1CCCC(C)N1C(=S)NCc1ccco1 (stereo not given)	–	–	30	–	–
Cc1ccccc1CSc1nc2ccsc2c(=O)n1CCC(C)C	·	·	·	–	–
O=C1CCCCCC1C1(O)C(=O)Nc2ccccc21 (stereo not given)	–	–	–	–	42.4
Cc1ccc(S(=O)(=O)NCC(=O)OC(C)C(=O)c2ccccc2)cc1 (stereo not given)	–	–	30.9	–	–
SMILES	D2 ag-1	D2 PAM-1	D2 antagonist	D2 ag-2	D2 PAM-2
Cc1ccc(C(=O)O/N=C(\N)c2ccccn2)c(Cl)c1	?	90.8	–	–	–
COC(=O)C1=C(c2ccccc2)c2ccccc2S(=O)(=O)N1CC(=O)Nc1ccc(OC)cc1OC	·	·	·	–	–
CC(C)NS(=O)(=O)c1ccc(OCC(=O)N2CCN(c3ccccc3F)CC2)cc1	·	·	·	–	–
O=C(NCC(c1ccco1)N1CCN(c2ccccc2F)CC1)C(=O)NC1CCCCC1 (stereo not given)	–	–	–	–	–
Fc1ccc(NC(=S)NCCc2ccc(Cl)cc2)cc1	–	–	31.7	–	–
CCc1cccc(NCc2ccccc2-c2nnc(-c3ccccc3Cl)o2)c1	·	·	·	–	–
COc1ccc(C(=O)N2CCC(C(=O)N3CCN(c4ccc(OC)cc4)CC3)CC2)cc1	–	–	–	–	–
